Experimental data reported in PubChem BioAssay (Tox21).
Values without a mark were called inactive. Results filed as inconclusive are left out. Entries that show only a call come without a potency. Active and inactive are the calls of the source. Unless noted, calls come from the whole dose curve; as a rule, active = well fitted curve in the direction sought with a large enough effect in the repeat runs; inconclusive = weak or mixed curves; inactive = no such curve, though single readings can be large; an effect the other way counts as inactive or inconclusive.

What was measured:
[1] = qHTS assay to identify small molecule antagonists of the estrogen receptor alpha (ER-alpha) signaling pathway using the BG1 cell line in the presence of 0.1 nM 17-beta-estradiol - cell viability counter screen (AID 1259241); note: nearly all actives have a fitted effect of over 40% in size
Procedure, shortened: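 Cytotoxicity counter-screen: live-cell protease activity measured by fluorescence (30 min reagent step) in the same wells. Cells were VM7Luc4E2 with endogenous ER-alpha and ERE-driven luciferase, treated 22 hr at 37C alongside 0.1 nM 17beta-estradiol final.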

[2] = molecular target: Androgen receptor (Homo sapiens) (UniProt P10275); experiment: qHTS assay to identify small molecule antagonists of the androgen receptor (AR) signaling pathway using the MDA cell line in the presence of 0.5 nM R1881 (AID 1259243); note: nearly all actives have a fitted effect of over 50% in size
Procedure, shortened: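 With R1881 held at 0.5 nM (final), compound effects on MMTV-luciferase expression in MDA-kb2 cells were scored by luminescence after a 16 hr, 37C incubation.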

[3] = molecular target: Estrogen receptor (Homo sapiens) (UniProt P03372); experiment: qHTS assay to identify small molecule antagonists of the estrogen receptor alpha (ER-alpha) signaling pathway using the BG1 cell line in the presence of 0.1 nM 17-beta-estradiol (AID 1259244); note: nearly all actives have a fitted effect of over 50% in size
Procedure, shortened: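 Compounds were tested against 0.1 nM (final) 17beta-estradiol in VM7Luc4E2 cells, which express full-length ER-alpha and an ERE-luciferase reporter; luminescence was recorded following 22 h exposure.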

[4] = qHTS assay to identify small molecule HDAC inhibitors (AID 1259364);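 note: wild-type HCT-116 cells with endogenous class I/II HDAC activity; top concentration of the series differs between compounds; nearly all actives have a fitted effect of over 45% in size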
Procedure, shortened: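 Screening used wild-type human colon HCT-116 cells incubated overnight, dosed with compounds for 2 hours, and assayed with a homogeneous luminogenic HDAC I/II reagent for 30 minutes at room temperature.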

[5] = qHTS assay to identify small molecule HDAC inhibitors - cell viability counter screen (AID 1259365); note: series mostly up to about 92 µM; nearly all actives have a fitted effect of over 50% in size
Procedure, shortened: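 CellTiter-Glo luminescence (30 min, room temperature) reported viability after a 2 h compound exposure at 37 C. Cells: wild-type HCT-116, 1,500 per well, seeded the night before.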

[6] = qHTS assay to identify small molecule antagonists of the sonic hedgehog signaling (Shh) pathway - cell viability counter screen (AID 1259367); note: nearly all actives have a fitted effect of over 55% in size
Procedure, shortened: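 Fluorescence read-out (CellTiter-Fluor, 1 hr at 37C) taken after 23 hr compound treatment of 3T3 Gli1-Luc cells stimulated with conditioned medium. Cells were seeded at 2,000 per well and pre-incubated 4 hr.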

[7] = qHTS assay to identify small molecule agonists of the sonic hedgehog signaling (Shh) pathway (AID 1259368; calls by dose curve;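 note: NIH/3T3-derived 3T3Gli1-Luc cells carrying a stable Gli1-driven firefly luciferase reporter; series mostly up to about 92 µM; nearly all actives have a fitted effect of over 15% in size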)
Procedure, shortened: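 Hedgehog pathway agonism scored by increased firefly luciferase luminescence in 3T3Gli1-Luc cells treated 24 hr at 37 C; detection used a 30 min room-temperature reagent incubation.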

[8] = qHTS assay to identify small molecule antagonists of the sonic hedgehog signaling (Shh) pathway (AID 1259369; calls by dose curve; note: nearly all actives have a fitted effect of over 45% in size; note: potency is the fitted concentration of half-maximal effect)
Procedure, shortened: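 NIH/3T3 stable Gli1-Luc clone, 2,000 cells/well, 4hr settle; cpd + conditioned medium 24hr; Luc reagent 30min RT; luminescence.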

[9] = molecular target: Estrogen receptor beta (Homo sapiens) (UniProt Q92731); experiment: qHTS assay to identify small molecule agonists of the estrogen receptor beta (ER-beta) signaling pathway (AID 1259377; active = well fitted activation curve with a large enough effect in the signal ratio in the repeat runs, not every such curve was filed as active; the % refers to the signal ratio)
Procedure, shortened: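 Ratiometric beta-lactamase FRET read-out came after 2 h substrate loading at room temperature. It followed 16 h compound treatment at 37C of GripTite HEK293T cells carrying a UAS-bla reporter, plated in 2% charcoal-stripped FBS medium.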

[10] = molecular target: Estrogen receptor beta (Homo sapiens) (UniProt Q92731); experiment: qHTS assay to identify small molecule antagonists of the estrogen receptor beta (ER-beta) signaling pathway (AID 1259378; active = well fitted inhibition curve with a large enough effect in the signal ratio in the repeat runs, not every such curve was filed as active; the % refers to the signal ratio)
Procedure, shortened: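 ER-beta-UAS-bla HEK293T cells in 2% charcoal-stripped FBS medium treated with compound plus 1nM final 17-beta-estradiol for 16 hr at 37C. Beta-lactamase reporter read by FRET substrate fluorescence after 2 hours at room temperature.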

[11] = qHTS assay to identify small molecule agonists of the androgen receptor (AR) signaling pathway in the presence of an antagonist - cell viability counter screen (AID 1259379);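 note: MDA-kb2 human breast cancer cells carrying an MMTV luciferase reporter; series mostly up to about 92 µM; nearly all actives have a fitted effect of over 25% in size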
Procedure, shortened: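 MDA-kb2 viability measured by CellTiter-Fluor fluorescence in the same wells as the luciferase signal; nilutamide 3.0uM final; 15-point compound titration; 16 hr at 37C.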

[12] = qHTS assay to identify small molecule agonists of the estrogen receptor beta (ER-beta) signaling pathway - cell viability counter screen (AID 1259380); note: nearly all actives have a fitted effect of over 30% in size
Procedure, shortened: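 Measured: luminescence from CellTiter-Glo after 30 min at room temperature, added to wells already read for the LiveBLAzer FRET reporter (2 hr substrate); ER-beta-UAS-bla HEK293T cells had 16 hr compound treatment at 37C, 5% CO2.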

[13] = molecular target: Androgen receptor (Homo sapiens) (UniProt P10275); experiment: qHTS assay to identify small molecule agonists of the androgen receptor (AR) signaling pathway in the presence of an antagonist (AID 1259381; calls by dose curve; note: nearly all actives have a fitted effect of over 15% in size)
Procedure, shortened: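 Luminescent ONE-Glo read, 30min at room temperature, follows 16hr compound exposure (15 concentrations) of MDA-kb2 cells at 37C, 0% CO2, with nilutamide added at 3.0uM final.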

[14] = qHTS assay to identify small molecule antagonists of the estrogen receptor beta (ER-beta) signaling pathway - cell viability counter screen (AID 1259382); note: series mostly up to about 92 µM; nearly all actives have a fitted effect of over 55% in size
Procedure, shortened: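 Readout: luminescence, CellTiter-Glo, same wells as bla assay. System: ER-beta-UAS-bla GripTite HEK293T, 2% charcoal-stripped FBS. Exposure: compounds plus 1nM 17-beta-estradiol, 16 hr, 37C.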

[15] = molecular target: Estrogen receptor (Homo sapiens) (UniProt P03372); experiment: qHTS assay to identify small molecule agonists of the estrogen receptor alpha (ER-alpha) signaling pathway in the presence of an antagonist (AID 1259383; calls by dose curve; note: top concentration of the series differs between compounds; nearly all actives have a fitted effect of over 15% in size)
Procedure, shortened: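 Quantitative HTS confirmation: compounds titrated at 15 concentrations onto estrogen-deprived VM7Luc4E2 cells carrying a four-ERE luciferase construct, with ICI-182,780 present at 10.0nM final. Signal is luminescence after 22hr exposure.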

[16] = qHTS assay to identify small molecule agonists or antagonists of the thyroid stimulating hormone receptor (TSHR) signaling pathway - wild type cell line counter screen (AID 1259384; calls by dose curve)
Procedure, shortened: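 Wild-type Hek293 cells, 800/well, 18 h at 37C, then compound with Ro20-1724 for 30 min RT. cAMP by HTRF (cAMP-d2/anti-cAMP cryptate), 1 h RT, fluorescence read. 15 concentrations, triplicates.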

[17] = molecular target: Thyrotropin receptor (Homo sapiens) (UniProt P16473); experiment: qHTS assay to identify small molecule antagonists of the thyroid stimulating hormone receptor (TSHR) signaling pathway (AID 1259385; calls by dose curve; note: nearly all actives have a fitted effect of over 20% in size)
Procedure, shortened: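 TSHR-HEK293 cells (800/well) plated 18 h, then compounds with Ro20-1724 and TSH at 1.5 ng/mL final, 30 min at room temperature. cAMP quantified by HTRF (cAMP-d2/anti-cAMP-cryptate, 1 h); 15 concentrations in triplicate.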

[18] = qHTS assay to identify small molecule antagonists of the androgen receptor (AR) signaling pathway using the MDA cell line in the presence of 0.5 nM R1881 - cell viability counter screen (AID 1259242); note: nearly all actives have a fitted effect of over 45% in size
Procedure, shortened: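 Concentration-response screen of compounds for toxicity in MDA-kb2 reporter cells: 16 hr at 37C with 0.5 nM R1881, endpoint live-cell protease fluorescence measured in the reporter wells.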

[19] = qHTS assay to identify small molecule agonists of the sonic hedgehog signaling (Shh) pathway - cell viability counter screen (AID 1259366); note: nearly all actives have a fitted effect of over 50% in size
Procedure, shortened: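 Cytotoxicity counter screen: CellTiter-Fluor reagent added after 23 h compound exposure, then 1 h at 37C and fluorescence read. Cells were 3T3 Gli1-Luc, seeded 2,000 per well and dosed 4 h post-plating.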

[20] = qHTS assay to identify small molecule phospholipidosis (PLD) inducers (AID 1259344; active = well fitted curve in the direction sought with a large enough effect; an effect the other way counts as inactive or inconclusive)
Procedure, shortened: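 Read-out is LipidTOX Red fluorescence (ex 595/em 615) imaged in HepG2 cells after 24 h compound exposure at 37 C, with Hoechst nuclear counterstain (ex 352/em 461) allowing per-cell normalisation.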

Chain of Thyrotropin receptor (Homo sapiens) (P16473 whole entry, looked up): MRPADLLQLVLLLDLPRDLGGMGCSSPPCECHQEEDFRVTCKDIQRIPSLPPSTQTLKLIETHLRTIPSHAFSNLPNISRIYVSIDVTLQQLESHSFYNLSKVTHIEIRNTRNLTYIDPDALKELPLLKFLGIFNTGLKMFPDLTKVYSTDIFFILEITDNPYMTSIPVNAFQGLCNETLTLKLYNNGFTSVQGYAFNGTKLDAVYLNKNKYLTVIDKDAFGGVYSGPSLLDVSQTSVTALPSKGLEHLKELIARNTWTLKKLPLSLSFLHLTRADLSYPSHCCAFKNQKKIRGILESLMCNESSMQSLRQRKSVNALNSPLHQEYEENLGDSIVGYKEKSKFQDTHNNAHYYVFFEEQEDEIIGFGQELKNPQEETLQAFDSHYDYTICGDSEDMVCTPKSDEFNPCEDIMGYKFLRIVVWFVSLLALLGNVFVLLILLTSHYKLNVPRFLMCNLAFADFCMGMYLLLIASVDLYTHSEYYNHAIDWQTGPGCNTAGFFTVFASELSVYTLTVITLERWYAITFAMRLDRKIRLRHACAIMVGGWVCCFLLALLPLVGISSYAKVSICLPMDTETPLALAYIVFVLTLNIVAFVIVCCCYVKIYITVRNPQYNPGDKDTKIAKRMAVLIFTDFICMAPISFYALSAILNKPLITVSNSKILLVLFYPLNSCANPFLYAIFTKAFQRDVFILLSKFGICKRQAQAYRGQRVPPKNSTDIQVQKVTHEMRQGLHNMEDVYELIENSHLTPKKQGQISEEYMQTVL
Chain of Estrogen receptor beta (Homo sapiens) (Q92731 whole entry, looked up): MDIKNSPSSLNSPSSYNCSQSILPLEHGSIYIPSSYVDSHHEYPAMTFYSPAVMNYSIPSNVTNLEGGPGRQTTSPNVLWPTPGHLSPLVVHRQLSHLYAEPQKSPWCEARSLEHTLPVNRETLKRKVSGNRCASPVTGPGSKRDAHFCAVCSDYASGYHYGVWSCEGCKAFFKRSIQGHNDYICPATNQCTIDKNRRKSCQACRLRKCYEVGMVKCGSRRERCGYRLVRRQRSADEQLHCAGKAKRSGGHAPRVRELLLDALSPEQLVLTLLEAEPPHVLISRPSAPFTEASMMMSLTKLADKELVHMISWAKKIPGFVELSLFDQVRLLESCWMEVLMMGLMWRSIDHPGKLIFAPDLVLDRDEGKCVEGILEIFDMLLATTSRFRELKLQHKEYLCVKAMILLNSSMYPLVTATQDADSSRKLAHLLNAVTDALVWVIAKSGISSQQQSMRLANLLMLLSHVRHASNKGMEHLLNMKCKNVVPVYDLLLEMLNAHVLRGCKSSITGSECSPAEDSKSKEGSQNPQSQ
Chain of Androgen receptor (Homo sapiens) (P10275 whole entry, looked up): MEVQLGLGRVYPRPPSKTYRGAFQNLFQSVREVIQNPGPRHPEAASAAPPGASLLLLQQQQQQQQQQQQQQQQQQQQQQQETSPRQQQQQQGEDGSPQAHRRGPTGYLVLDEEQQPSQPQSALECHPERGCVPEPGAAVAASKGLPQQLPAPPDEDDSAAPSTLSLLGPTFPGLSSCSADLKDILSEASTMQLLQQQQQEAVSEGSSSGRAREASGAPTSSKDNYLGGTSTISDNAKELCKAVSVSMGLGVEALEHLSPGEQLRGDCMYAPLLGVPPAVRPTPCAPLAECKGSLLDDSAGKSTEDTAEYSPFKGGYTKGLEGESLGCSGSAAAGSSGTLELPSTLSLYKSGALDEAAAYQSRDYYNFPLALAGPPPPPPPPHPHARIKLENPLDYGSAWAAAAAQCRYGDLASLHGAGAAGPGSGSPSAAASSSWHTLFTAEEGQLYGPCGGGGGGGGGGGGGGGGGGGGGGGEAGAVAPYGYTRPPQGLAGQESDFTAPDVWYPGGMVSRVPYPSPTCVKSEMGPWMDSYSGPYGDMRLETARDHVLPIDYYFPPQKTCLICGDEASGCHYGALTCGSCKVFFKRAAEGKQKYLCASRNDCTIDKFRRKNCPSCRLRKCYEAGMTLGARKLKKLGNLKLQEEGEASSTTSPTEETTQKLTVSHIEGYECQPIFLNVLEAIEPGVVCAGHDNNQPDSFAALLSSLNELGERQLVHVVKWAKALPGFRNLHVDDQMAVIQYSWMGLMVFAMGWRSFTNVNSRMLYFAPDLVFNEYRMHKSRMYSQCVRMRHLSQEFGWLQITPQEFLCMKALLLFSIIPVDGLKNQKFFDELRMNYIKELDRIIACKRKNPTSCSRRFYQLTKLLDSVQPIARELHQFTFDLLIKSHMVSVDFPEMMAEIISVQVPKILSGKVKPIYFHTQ
Chain of Estrogen receptor (Homo sapiens) (P03372 whole entry, looked up): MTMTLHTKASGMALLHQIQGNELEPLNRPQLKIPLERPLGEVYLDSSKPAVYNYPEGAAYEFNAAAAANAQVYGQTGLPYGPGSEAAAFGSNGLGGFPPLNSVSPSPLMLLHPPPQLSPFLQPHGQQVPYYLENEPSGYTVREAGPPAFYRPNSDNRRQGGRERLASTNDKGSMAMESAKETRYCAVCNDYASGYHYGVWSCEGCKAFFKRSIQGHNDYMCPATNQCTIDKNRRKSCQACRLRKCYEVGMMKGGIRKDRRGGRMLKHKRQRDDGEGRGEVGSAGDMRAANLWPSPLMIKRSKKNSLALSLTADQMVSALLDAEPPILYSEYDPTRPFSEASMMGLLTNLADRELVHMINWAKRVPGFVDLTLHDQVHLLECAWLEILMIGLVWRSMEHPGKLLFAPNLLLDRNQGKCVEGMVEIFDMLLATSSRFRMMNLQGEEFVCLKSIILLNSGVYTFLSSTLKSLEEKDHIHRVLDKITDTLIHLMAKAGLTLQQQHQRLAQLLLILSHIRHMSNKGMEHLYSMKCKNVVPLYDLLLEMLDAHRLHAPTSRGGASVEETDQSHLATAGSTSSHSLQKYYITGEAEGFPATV

Row | Structure (SMILES) | Potency [1] | Potency [2] | Potency [3] | Potency [4] | Potency [5] | Potency [6] | Potency [7] | Potency [8] | Potency [9] | Potency [10] | Potency [11] | Potency [12] | Potency [13] | Potency [14] | Potency [15] | Potency [16] | Potency [17] | Potency [18] | Potency [19] | Potency [20]
1 | CC(=O)c1ccc[nH]1 | inactive | inactive | inactive | inactive | inactive | inactive | inactive | inactive | inactive | inactive | inactive | inactive | inactive | inactive | inactive | inactive | inactive |  |  | 
2 | CC(C)(O)c1coc(S(=O)(=O)NC(=O)Nc2c3c(cc4c2CCC4)CCC3)c1 | inactive |  |  | inactive | inactive |  | inactive | 54.5 µM (active) | inactive | inactive | inactive | inactive |  | inactive |  | inactive | inactive | inactive | inactive | 
3 | O=C1OC[C@H](Cc2cccc(O)c2)[C@H]1Cc1cccc(O)c1 | inactive |  |  | inactive | inactive | inactive | inactive | inactive |  |  | inactive | inactive |  | inactive |  | inactive | inactive | inactive |  | 
4 | CCOC(=O)C(C)O (stereo unspecified) | inactive |  |  | inactive | inactive | inactive |  | inactive | inactive |  | inactive | inactive |  | inactive | inactive |  |  | inactive | inactive | 
5 | CCOC(=O)c1ccc(NC(=O)CN2CCCCC2)cc1 | inactive | inactive | inactive | inactive | inactive | inactive | inactive | inactive |  |  |  |  | inactive | inactive | inactive | inactive | inactive |  | inactive | inactive
6 | COc1ccc(-n2nc(C(F)F)cc2-c2ccc(S(C)=O)cc2)cc1 (stereo unspecified) | inactive |  |  | inactive | inactive | inactive | inactive | 1.09 µM (active) |  |  |  | inactive |  | inactive | inactive | inactive | inactive | inactive | inactive | 
7 | O=C(O)c1ccc(O)cc1O | inactive |  |  | inactive | inactive |  | inactive | inactive | inactive | inactive |  | inactive |  | inactive |  | inactive | inactive | inactive | inactive | 
8 | CCCCCCC(CO)CCCC (stereo unspecified) | inactive |  |  | inactive | inactive | inactive |  | inactive |  |  | inactive | inactive |  | inactive |  | inactive | inactive | inactive | inactive | 
9 | COc1ccc2nc(S(=O)Cc3ncc(C)c(OC)c3C)[nH]c2c1 (stereo unspecified) | inactive |  | inactive | inactive | inactive | inactive | inactive |  |  |  | inactive | inactive |  | inactive |  | inactive | inactive |  | inactive | inactive
10 | CCC(C)(C)C(=O)O | inactive | inactive | inactive | inactive | inactive | inactive | inactive | inactive | inactive | inactive | inactive | inactive | inactive | inactive | inactive | inactive | inactive |  |  | 
11 | C=CCOC(=O)COCCC(C)C | inactive |  |  | inactive | inactive |  | inactive | inactive | inactive | inactive | inactive | inactive |  |  | inactive | inactive | inactive | inactive | inactive | 
12 | CCC(=O)OCc1ccc(OC)cc1 | inactive |  |  | inactive | inactive | inactive | inactive |  | inactive | inactive |  | inactive |  | inactive |  | inactive | inactive | inactive | inactive | 
13 | CSSc1ccoc1C | inactive |  |  | inactive | inactive |  | inactive | inactive | inactive | inactive | inactive | inactive |  | inactive |  | inactive | inactive | inactive | inactive | 
14 | COC(CC(C)CCCC(C)(C)O)OC (stereo unspecified) | inactive |  |  | inactive | inactive | inactive | inactive | inactive |  |  | inactive | inactive |  | inactive |  | inactive | inactive | inactive |  | 
15 | CC(C)N=C=NC(C)C | inactive |  |  | inactive | inactive | inactive | inactive |  |  |  | inactive |  |  |  | inactive |  |  | inactive | inactive | 
16 | COC1CCC=CO1 (stereo unspecified) |  |  | inactive | inactive | inactive |  | inactive | inactive | inactive | inactive | inactive | inactive |  | inactive | inactive | inactive | inactive | inactive |  | 
17 | COc1ccc(-c2cc(C(F)F)nn2-c2ccc(S(N)(=O)=O)cc2)cc1F |  |  |  | inactive |  | inactive | inactive |  | inactive | inactive | inactive | inactive |  | inactive | inactive |  |  | inactive | inactive | inactive
